PubChem BioAssay (EPA / NIEHS)
Calls of active or inactive are those of the source. How the source made its calls: active means hit-call score of the fitted dose curve at least 0.9, where 1 is the maximum; inactive means score below 0.9.

read-out: Bcl-2 (BID) gene, BID (gene 637); experiment: LTEA_HepaRG_BID: Life Technologies and Expression Analysis (LTEA) Assay for Bcl-2 (BID) gene using HepaRG (AID 2283476); conditions: mRNA level, 48 h; actives raise or lower the signal
Description: LTEA_HepaRG is a cell based, multiplexed-readout assay that uses HepaRG, a human liver cell line, with measurements taken at 48 hours after chemical dosing on a 96-well plate.LTEA_HepaRG_BID is one of 102 assay component(s) measured in the LTEA HepaRG cell culture assay. It is a marker of Cell proliferation, survival, death.Data from the assay component LTEA_HepaRG_BID was analyzed into 1 endpoint. This assay endpoint, LTEA_HepaRG_BID, was analyzed with bidirectional fitting relative to DMSO as the negative control and baseline of activity. Using a type of inducible reporter, measures of mRNA induction for gain or loss-of-signal activity can be used to understand regulation of transcription factor activity. To generalize the intended target to other relatable targets, this assay endpoint is annotated to the cell cycle intended target family, where the subfamily is Cell proliferation, survival, death.
A total of 1060 chemcials from the ToxCast library were tested in eight-point concentration-response experiments. Cell culture and cytotoxicity assays were conducted at Thermo Fisher Scientific's Custom Services facility (Madison, WI). A single lot of human HepaRG cells (Thermo Fisher Scientific, Frederick, MD) was used for the cell culture experiments. 96-well format collagen type I coated plates of human HepaRG cells were prepared using established methods. Briefly, cryopreserved HepaRG cells were thawed, plated at a density of approximately 100,000 cells/well in HepaRG Thaw, Plate, and General Purpose media (HPRG770, Thermo Fisher Scientific), and incubated for 48 hours. 0.5% DMSO was selected as vehicle control to balance the requisite need of DMSO in HepaRG cultures to maintain differentiation (for example, baseline metabolism, proportions of hepatocytes vs. cholangiocytes), while enabling further hepatic receptor pathway activation (for example, PXR and CAR) in response to chemical exposure. 48 hours after plating, the culture medium was replaced with HepaRG Serum-Free Incudtion Media. Cells were exposed to each test chemical in duplicate and maintained in CO2 incubators for another 48 hours. Chemical plates were thawed to room temperature and 200x concentrations of treatment groups were prepared. 8-point conentration-reponse curves were made with the highest exposure at 100 uM, followed by half-log dilutions, all in 0.5% DMSO. Each test plate contained variouse controls, induction positive controls (1mM phenobarbital), cytotoxicity positive controls ([…] aflatoxin B1), vehicle controls (0.5% DMSO), and total lysis controls (0.5% DMSO). Cell morphology images were taken using an Essen IncuCyte FLR automated microscope, with six 96-well plates imaged in about 24 minutes. Images were captured and exported and JPEG files. Spent culture media was transfered to black-well plates for the LDH assay, and remaining media was sorted at -80 C for later use. Cells were treated with RLT buffer and frozen until shipped for gene expression analysis. Total RNA was isolated from the cell suspension in 75 uL of Buffer RLT (Qiagen, Germantown, MD 20874) by Quintiles/Expression Analysis (Durham, NC) using a custom isolation procedure. Total RNA from each plate well was transferred to a preamplification plate. Fluidigm's 96.96 Dynamic ArrayTM (Fluidigm, Amsterdam, the Netherlands) technology was used for gene expression analyses by quantitative reverse transcription polymerase chain reaction (qRT-PCR, performed by Quintiles/Expression Analysis, Durham, NC)89. Standard TaqManTM Assays (Applied Biosystems/ThermoFisher Scientific, Foster City, CA) were used to assess the expression of 93 genes selected based on their selectivity and sensitivity to important hepatic receptors known to be modulated by environmental chemicals; importance in human hepatocyte functionality; and hepatotoxicity. […]

Q: How did the outcome turn out when Nc1ccc2c(c1)C(=O)c1ccccc1C2=O was run?
A: inactive

Q: How did the outcome turn out when CC(=O)C(C)=CC1C(C)=CCCC1(C)C (stereo not given) was run?
A: inactive

Q: For CCCCN(CCCC)CCCC, which outcome is on record?
A: inactive

Q: With O=C(O)CCCCC(=O)O as the compound, how does the outcome read?
A: inactive

Q: With Cc1ccc(C)c(O)c1C as the compound, how does the outcome read?
A: inactive

Q: For CNC(=O)[C@H]1O[C@@H](n2cnc3c(NCc4cc(Cl)ccc4OCc4cc(C)no4)ncnc32)[C@H](O)[C@@H]1N, which outcome is on record?
A: inactive

Q: With CCc1c(C(=O)NN2CCCCC2)nn(-c2ccc(Cl)cc2Cl)c1-c1ccc(Br)cc1 as the compound, how does the outcome read?
A: inactive

Q: Which outcome does the source give for CCCCCCCCCCCC(=O)OC here?
A: inactive

Q: For CCCCCCCCCCCCCCCCCC(=O)O, which outcome is on record?
A: inactive

Q: For O=[N+]([O-])C(CO)(CO)CO, which outcome is on record?
A: inactive

Q: For O=C(N[C@@H](Cc1ccccc1)[C@@H](O)C(=O)N1C[C@@H](O)[C@@H](O)C1)c1cc2cc(Cl)ccc2[nH]1, which outcome is on record?
A: inactive

Q: CC(=O)OCCOCCOCCOC(C)=O was tested. Which outcome did it give?
A: inactive

Q: With NS(=O)(=O)c1cc2c(cc1Cl)NCNS2(=O)=O as the compound, how does the outcome read?
A: inactive

Q: For CCCCCCCCCCCCCCCC, which outcome is on record?
A: inactive

Q: For COc1cc(-c2nc(NC(=O)c3cc4cc(C)cc(C)c4n3CC(=O)O)sc2CCC2CCCCC2)c(OC)cc1Cl, which AC50 is on record?
A: 5.4 µM (active)

Q: With Oc1ccc2c(c1)OC[C@@H](N1CCC(O)(c3ccc(F)cc3)CC1)[C@H]2O as the compound, how does the outcome read?
A: inactive

Q: COCCOC[C@H](CC1(C(=O)NC2CCC(C(=O)O)CC2)CCCC1)C(=O)Oc1ccc2c(c1)CCC2 (stereo not given in full) was tested. Which outcome did it give?
A: inactive

Q: Cc1ccc(N(C)C)cc1 was tested. Which outcome did it give?
A: inactive

Q: CC(=O)Oc1ccccc1C(=O)O was tested. Which outcome did it give?
A: inactive

Q: Which outcome does the source give for O=C(O)Cc1ccccc1Nc1c(Cl)cccc1Cl here?
A: inactive

Q: How did the outcome turn out when Nc1ccccc1N was run?
A: inactive

Q: CCCCc1ccc2c(n1)[C@@H](c1ccc(OC)cc1C[C@H](C)C(=O)O)[C@H](C(=O)O)[C@H]2c1ccc2c(c1)OCO2 was tested. Which outcome did it give?
A: inactive

Q: How did the outcome turn out when OC[C@@H](O)[C@@H](O)[C@H](O)[C@H](O)CO was run?
A: inactive

Q: Which outcome does the source give for C=CCOC(=O)c1ccccc1C(=O)OCC=C here?
A: inactive

Q: With CC1(C)NC(=O)NC1=O as the compound, how does the outcome read?
A: inactive

Q: C[Si]1(C)O[Si](C)(C)O[Si](C)(C)O[Si](C)(C)O1 was tested. Which outcome did it give?
A: inactive

Q: With CCCc1cc(=O)[nH]c(=S)[nH]1 as the compound, how does the outcome read?
A: inactive

Q: How did the outcome turn out when Cc1cccc([N+](=O)[O-])c1C was run?
A: inactive

Q: For CCOc1ccc2c(c1)C(C)=CC(C)(C)N2, which outcome is on record?
A: inactive

Q: Which outcome does the source give for Cc1ccccc1Cl here?
A: inactive

Q: How did the outcome turn out when CCOC(=O)CCC(=O)OCC was run?
A: inactive

Q: With COc1ccc(S(=O)(=O)N2C(=O)[C@@](c3ccccc3OC)(N3C[C@H](O)C[C@H]3C(=O)N(C)C)c3cc(Cl)ccc32)c(OC)c1 as the compound, how does the outcome read?
A: inactive

Q: With Clc1cc(Cl)c(Cl)cc1Cl as the compound, how does the outcome read?
A: inactive

Q: Which outcome does the source give for Cc1ccc(C(C)C)c(O)c1 here?
A: inactive

Q: Which outcome does the source give for Nc1nc(N)c2nc(CNc3ccc(C(=O)N[C@@H](CCC(=O)O)C(=O)O)cc3)cnc2n1 here?
A: inactive

Q: With CC(CO)OC(C)CO (stereo not given) (tested in a mixture with another compound) as the compound, how does the outcome read?
A: inactive

Q: For CCNc1cccc(C)c1, which outcome is on record?
A: inactive

Q: With NCCO as the compound, how does the outcome read?
A: inactive

Q: CC1=C(/C=C/C(C)=C/C=C/C(C)=C/CO)C(C)(C)CCC1 was tested. Which outcome did it give?
A: inactive

Q: CN[C@H]1CC[C@@H](c2ccc(Cl)c(Cl)c2)c2ccc(S(N)(=O)=O)cc21 was tested. Which outcome did it give?
A: inactive
